Test results as given in PubChem BioAssay.
Several values for one entry are separate records, joined by “and”; a condition that tells them apart may be missing. Identical values can stand only once. Inconclusive results are not listed. Activity calls are given as the source filed them.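 The calls were made as follows, unless noted: active = compounds killing one labelled cell type while sparing the other, by normalised counts and ratio limits, not self-fluorescent; inactive = the rest.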

Legend:
[1] = stimulators of insulin release from INS-1E, primary screen, cell-based, 5 mM glucose, NPC library (AID 1117329;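 active = compound raises insulin release from rat beta cells at 5 mM glucose, no numeric limit stated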); details: rat INS-1E insulin secretion, at 10 µM, stronger effect = higher value
[2] = growth inhibition of GSK3B-pretreated HCT116 cells – cell-based, CellTiter-Glo, 0.2 to 20 µM (AID 1117336;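 active = compounds lowering colon cancer cell viability after pretreatment blocking the GSK3B kinase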); details: HCT116 viability after GSK3B inhibitor, at 20 µM, stronger effect = higher value
[3] = inhibition of endothelial tube formation, primary screen, imaging, VEGF stimulated, CD31 staining, tube area, NPC library (AID 1117340;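 active = compound that reduces growth-factor-driven endothelial tube area in a mixed cell culture, no cutoff stated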); details: VEGF-stimulated ADSC/ECFC co-culture, at 10 µM, stronger effect = higher value
[4] = glucagon-like peptide 1 release enhancers, primary assay, NCI-H716 cell line, NPC library (AID 1117341;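 active = compound raises GLP1 secretion from the human gut endocrine cells, with no numeric limit stated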); details: NCI-H716 cells, at 10 µM, stronger effect = higher value
[5] = HCT116 colon cancer cell growth inhibition, primary screen, CellTiter-Glo luminescence, NPC library (AID 1117342;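 active = compounds that lower survival of HCT116 colon cancer cells in the luminescence readout, no numeric limit stated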); details: at 20 µM (top of the series)
[6] = CellTiter-Glo luminescent readout of SW480 viability loss, NPC library primary (AID 1117343;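 active = compounds that lower viability of the colon cancer cells in the luminescence readout, with no numeric limit stated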); details: CellTiter-Glo luminescence; at 20 µM (top of the series)
[7] = decreased DLD-1 cellular survival, CellTiter-Glo luminescent readout, NPC compound collection, primary HTS (AID 1117346;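 active = compounds that lower survival of DLD-1 colon cancer cells in the luminescence readout, no cutoff given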); details: DLD-1 viability, CellTiter-Glo luminescence; at 20 µM (top of the series)
[8] = biological target: 6-phosphogluconate dehydrogenase, decarboxylating (Homo sapiens) (UniProt P52209); assay: 6PGD enzyme inhibitors, primary screen, biochemical, human, recombinant enzyme, NADPH absorbance (AID 1159550;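 active = at least 20% inhibition of 6-phosphogluconate dehydrogenase activity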); details: recombinant 6PGD, NADPH absorbance 341 nm; at 10 µM; stronger effect = higher value
[9] = differential killing of epithelial or mesenchymal cells, primary screen, imaging, PC-3E GFP, TEM4-18 mCherry, co-culture (AID 1345086); details: imaging cell counts, at 1 µM; for red/green cell ratio (normalised): actives lie on both sides, counts scaled to control wells, 1 = unselective;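 as to all read-outs here: cells exposed to compound for 72 h before imaging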;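 as to red/green cell ratio (normalised): normalised mesenchymal count divided by normalised epithelial count so high means epithelial killing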
[10] = system: Aerobactin synthetase IucA (Klebsiella pneumoniae); assay: IucA aerobactin synthetase inhibitors, biochemical, Tocris library, absorbance (AID 1345561; call rule not given here;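 also: 100% = enzyme without compound and 0% = no enzyme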); details: purified IucA enzyme assay, absorbance (OD) read-out; stronger effect = lower value;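 tested at 8 µM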
[11] = growth inhibition of DIPG glioma cells, dose response, cell-based, SU-DIPG-XVII, MIPE5.0, CellTiter-Glo, qHTS (AID 1347060; cut-off not given, nearly all actives have AC50 up to about 26 µM;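 as to AC50: cells exposed to compound for 48 hours before viability readout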); details: SU-DIPG-XVII viability, CellTiter-Glo ATP luminescence
[12] = growth inhibition of DIPG glioma cells, dose response, cell-based, SU-DIPG-XIII, MIPE5.0, CellTiter-Glo, qHTS (AID 1347064; cut-off not given, nearly all actives have AC50 up to about 23 µM;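 as to AC50: cells exposed to compound for 48 hours before the viability read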); details: SU-DIPG-XIII viability, CellTiter-Glo ATP luminescence
[13] = growth inhibition of DIPG glioma cells, dose response, cell-based, SU-DIPG-XIII, MIPE4.0, CellTiter-Glo, qHTS (AID 1347061; cut-off not given, nearly all actives have AC50 up to about 37 µM;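 also: cells exposed to compound for 48 hours before readout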); details: SU-DIPG-XIII viability, CellTiter-Glo ATP luminescence
[14] = growth inhibition of DIPG glioma cells, dose response, cell-based, JHH-DIPG-1, MIPE4.0, CellTiter-Glo, qHTS (AID 1347062; cut-off not given, nearly all actives have AC50 up to about 27 µM;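 as to AC50: cells exposed to compound for two days before readout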); details: JHH-DIPG-1 viability, CellTiter-Glo ATP luminescence
[15] = growth inhibition of DIPG glioma cells, dose response, cell-based, SU-DIPG-IV, MIPE4.0, CellTiter-Glo, qHTS (AID 1347063; cut-off not given, nearly all actives have AC50 up to about 30 µM;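 also: compound exposure lasted 48 hours before the viability readout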); details: SU-DIPG-IV viability, CellTiter-Glo ATP luminescence
[16] = measured here: epithelial PC-3E GFP cell survival
[17] = measured here: mesenchymal TEM4-18 mCherry cell survival

6-phosphogluconate dehydrogenase, decarboxylating (Homo sapiens), sequence (P52209 whole entry, looked up): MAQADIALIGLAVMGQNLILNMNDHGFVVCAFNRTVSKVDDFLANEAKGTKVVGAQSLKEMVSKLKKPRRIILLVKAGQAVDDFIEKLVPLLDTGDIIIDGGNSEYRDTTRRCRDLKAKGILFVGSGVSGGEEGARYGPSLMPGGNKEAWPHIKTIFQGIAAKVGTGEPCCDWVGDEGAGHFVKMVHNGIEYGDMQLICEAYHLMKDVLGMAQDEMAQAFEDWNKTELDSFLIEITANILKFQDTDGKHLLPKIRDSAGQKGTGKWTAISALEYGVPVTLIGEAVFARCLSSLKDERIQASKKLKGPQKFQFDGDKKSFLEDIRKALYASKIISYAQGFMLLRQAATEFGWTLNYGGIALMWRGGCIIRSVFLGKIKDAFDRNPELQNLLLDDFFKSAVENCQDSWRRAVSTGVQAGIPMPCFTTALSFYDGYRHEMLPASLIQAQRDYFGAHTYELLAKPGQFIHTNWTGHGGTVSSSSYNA

O=C(OCc1ccccc1)c1ccccc1
inactive: insulin secretion stimulation [1] 0.7% | viability decrease [2] -5.3% | tube area decrease [3] 5.6% | GLP1 secretion stimulation [4] -2.6% | inhibition of viability [5] 10.4% | viability decrease (inhibition) [6] -12.6% | viability decrease (inhibition) [7] -9.1% | inhibition [8] -0.0939% | red/green cell ratio (normalised) [9] 0.83
1.11: normalised cell number [9, 17]
1.34: normalised cell number [9, 16]

CC(C)(Oc1ccc(Cl)cc1)C(=O)O
1.11: normalised cell number [9, 16]
inactive: insulin secretion stimulation [1] -2.3% | viability decrease [2] -12.6% | tube area decrease [3] -2.8% | GLP1 secretion stimulation [4] 4.6% | inhibition of viability [5] 13.2% | viability decrease (inhibition) [6] 12.2% | viability decrease (inhibition) [7] -5.25% | inhibition [8] -17.2% | red/green cell ratio (normalised) [9] 0.77 | remaining activity [10] 92.9%
0.86: normalised cell number [9, 17]

Cc1scc2c1N(C(=O)CN1CCN(C)CC1)c1ccccc1NC2=O
0.92: normalised cell number [9, 17]
0.88: normalised cell number [9, 16]
active: viability decrease (inhibition) [7] 1.4%
inactive: insulin secretion stimulation [1] 4% | viability decrease [2] -15.9% | tube area decrease [3] -6.3% | GLP1 secretion stimulation [4] -2.6% | inhibition of viability [5] -4.6% | viability decrease (inhibition) [6] 2% | inhibition [8] 10.3% | red/green cell ratio (normalised) [9] 1.05 | remaining activity [10] 94.5%

CCCOc1ccccc1-c1nc2n[nH]nc2c(=O)[nH]1
1.02: normalised cell number [9, 16]
0.97: normalised cell number [9, 17]
inactive: insulin secretion stimulation [1] -0.8% | viability decrease [2] -203% | tube area decrease [3] -11.3% | GLP1 secretion stimulation [4] 1.4% | inhibition of viability [5] 17.5% | viability decrease (inhibition) [6] 9.4% | viability decrease (inhibition) [7] 1% | inhibition [8] -4.08% | red/green cell ratio (normalised) [9] 0.95 | remaining activity [10] 122%

Cc1ccc(C(=O)Nc2ccc(S(=O)(=O)O)c3cc(S(=O)(=O)O)cc(S(=O)(=O)O)c23)cc1NC(=O)c1cccc(NC(=O)Nc2cccc(C(=O)Nc3cc(C(=O)Nc4ccc(S(=O)(=O)O)c5cc(S(=O)(=O)O)cc(S(=O)(=O)O)c45)ccc3C)c2)c1
0.96 and 1.07: normalised cell number [9, 16]
1.17 and 0.97: normalised cell number [9, 17]
inactive: insulin secretion stimulation [1] 1.6% | viability decrease [2] -23.9% | tube area decrease [3] 6% | inhibition of viability [5] -17.7% | viability decrease (inhibition) [6] -22.7% | viability decrease (inhibition) [7] 8.3% | red/green cell ratio (normalised) [9] 1.23 and 0.9 | outcome [12]
active: GLP1 secretion stimulation [4] 36.3% | inhibition [8] 27.5% | remaining activity [10] 38.8% | AC50 [11] 14.4 µM

O=c1c(O)c(-c2ccc(O)c(O)c2)oc2cc(O)cc(O)c12
inactive: insulin secretion stimulation [1] -2.9% | GLP1 secretion stimulation [4] 5.9% | inhibition of viability [5] 4.5% | viability decrease (inhibition) [7] 46.2% | red/green cell ratio (normalised) [9] 0.91 | remaining activity [10] 113% | outcome [11] | outcome [12]
1.15: normalised cell number [9, 16]
1.04: normalised cell number [9, 17]
active: viability decrease [2] 81.4% | tube area decrease [3] 42.7% | viability decrease (inhibition) [6] 70.2% | inhibition [8] 26.1%

COc1ccc(-c2cc(C(F)F)nn2-c2ccc(S(N)(=O)=O)cc2)cc1F
1.12: normalised cell number [9, 16]
inactive: insulin secretion stimulation [1] -0.6% | viability decrease [2] -65.6% | tube area decrease [3] 10.3% | GLP1 secretion stimulation [4] 5.7% | inhibition of viability [5] 22.3% | viability decrease (inhibition) [6] 6.3% | viability decrease (inhibition) [7] 1.8% | inhibition [8] -12.8% | red/green cell ratio (normalised) [9] 0.98
1.1: normalised cell number [9, 17]

O=C(c1ccc(F)cc1)C1CCN(CCn2c(=O)[nH]c3ccccc3c2=O)CC1
0.99: normalised cell number [9, 16]
active: tube area decrease [3] -2.2% | inhibition of viability [5] 52.6%
inactive: insulin secretion stimulation [1] 2.5% | viability decrease [2] 19.4% | GLP1 secretion stimulation [4] 2.6% | viability decrease (inhibition) [6] 19.5% | viability decrease (inhibition) [7] 16.9% | inhibition [8] 8.02% | red/green cell ratio (normalised) [9] 0.88 | remaining activity [10] 124% | outcome [13] | outcome [14] | outcome [15]
0.88: normalised cell number [9, 17]

C[n+]1cc2c3c(ccc2c2ccc4cc5c(cc4c21)OCO5)OCO3
inactive: insulin secretion stimulation [1] -3.7% | inhibition [8] 11.1% | red/green cell ratio (normalised) [9] 1.2
0.84: normalised cell number [9, 16]
1.01: normalised cell number [9, 17]
active: viability decrease [2] 99.8% | tube area decrease [3] 104% | GLP1 secretion stimulation [4] 27.5% | inhibition of viability [5] 102% | viability decrease (inhibition) [6] 141% | viability decrease (inhibition) [7] 105%

CCCOc1ccc2nc(NC(=O)OC)[nH]c2c1
active: tube area decrease [3] 107% | inhibition of viability [5] 57.5% | AC50 [11] 0.372 µM | AC50 [12] 0.661 µM
0.21: normalised cell number [9, 17]
0.2: normalised cell number [9, 16]
inactive: insulin secretion stimulation [1] 1.2% | viability decrease [2] 27% | GLP1 secretion stimulation [4] -1.2% | viability decrease (inhibition) [6] 14.3% | viability decrease (inhibition) [7] 38.1% | inhibition [8] 2.75% | red/green cell ratio (normalised) [9] 1.06 | outcome [13]

COc1ccc2cc3[n+](cc2c1OC)CCc1cc2c(cc1-3)OCO2
inactive: insulin secretion stimulation [1] 1.05% | GLP1 secretion stimulation [4] 0.3% | viability decrease (inhibition) [6] 33.2% | inhibition [8] 10.3% | red/green cell ratio (normalised) [9] 0.81
0.69: normalised cell number [9, 17]
active: viability decrease [2] 57.5% | tube area decrease [3] 57.3% | inhibition of viability [5] 84% | viability decrease (inhibition) [7] 62.7% | AC50 [11] 18.6 µM | AC50 [14] 4.18 µM | AC50 [12] 16.6 µM
0.85: normalised cell number [9, 16]

CN(Cc1cc(Br)cc(Br)c1N)C1CCCCC1
1.33: normalised cell number [9, 17]
0.99: normalised cell number [9, 16]
inactive: insulin secretion stimulation [1] 6.9% | tube area decrease [3] 7.5% | GLP1 secretion stimulation [4] -1.6% | inhibition [8] 16% | red/green cell ratio (normalised) [9] 1.35 | outcome [13] | outcome [14]
active: viability decrease [2] 87.5% | inhibition of viability [5] 80.7% | viability decrease (inhibition) [6] 125% | viability decrease (inhibition) [7] 97.2% | AC50 [11] 26.3 µM | AC50 [12] 20.9 µM

Nc1nc(=S)c2[nH]cnc2[nH]1
1.07: normalised cell number [9, 17]
0.83: normalised cell number [9, 16]
active: viability decrease [2] 47.4% | tube area decrease [3] 104% | inhibition of viability [5] 96.4% | viability decrease (inhibition) [6] 101% | viability decrease (inhibition) [7] 52.9% | AC50 [11] 0.59 µM | AC50 [14] 0.833 µM | AC50 [15] 7.43 µM | AC50 [12] 2.35 µM
inactive: insulin secretion stimulation [1] -2% | GLP1 secretion stimulation [4] 1.9% | inhibition [8] 4.15% | red/green cell ratio (normalised) [9] 1.29
